TDP1 inh = blocks human tyrosyl-DNA phosphodiesterase 1; Potency, µM (highest dose often 130 µM), usual class: inhibitors; 350,000 tested, 0.28% active; recombinant TDP1, AlphaScreen DNA substrate cleavage; Q9NUW8; also: nearly all actives have a fitted effect of over 40% in size
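Recombinant E. coli-expressed Tdp1 (1 nM) preincubated with compound 15 min at RT, then 5'-biotin/3'-phosphotyrosine-FITC DNA substrate (15 nM) added for 5 min. AlphaScreen beads (10 ug/ml) added, 10 min RT; tyrosine-FITC cleavage read as signal loss.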
TDP1 cell CPT = DT40-hTDP1 cell growth loss with CPT; chicken DT40 Tdp1-/-;hTDP1 cells + 20 nM CPT, ATP luminescence, 48 h; 420,000 tested, 12% active; Potency, µM (top dose mostly 46.2 µM), usual class: inhibitors; also: nearly all actives have a fitted effect of over 55% in size
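Cell growth measured by CellTiter-Glo luminescence after a minimum 48 h, 37 C compound exposure with 20 nM CPT in Tdp1-knockout DT40 cells stably expressing hTDP1, seeded 400/well; qHTS titration format.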
PLK1 PBD inh = inhibitors of human PLK1 polo-box domain binding. Potency, µM, usual class: inhibitors. Plk1 PBD binding of FITC phosphopeptide, fluorescence polarization. 360,000 tested, 2.8% active. AID 720504. P53350; also: series mostly up to about 57 µM; nearly all actives have a fitted effect of over 65% in size
VDR inh = inhibitors of human vitamin D receptor. 400,000 tested, 0.93% active. P11473. Potency, µM, usual class: inhibitors. AID 504847. VDR-SRC2-3 peptide fluorescence polarization, 2 h
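VDR–SRC2-3 interaction, FP format. Cmpds 23 nl via pintool, brief spin, 2 h ambient incubation.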
DT40 TDP1 no CPT = qHTS for Inhibitors of human tyrosyl-DNA phosphodiesterase 1 (TDP1): qHTS in cells in absence of CPT; DT40 Tdp1-/- hTDP1 cells, no CPT, ATP luminescence, 48 h; Potency, µM (top dose mostly 46.2 µM), actives largely listed as inhibitors; 420,000 tested, 15% active; AID 686978, 2013; also: nearly all actives have a fitted effect of over 55% in size
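Camptothecin absent (DMSO only). Human TDP1-complemented DT40 knockout cells, 400 cells/well, 37 °C for minimum 48 hr; ATP measured via CellTiter-Glo, 30 min dark incubation, luminescence.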
KAT2A inh = blocks human GCN5L2 histone acetyltransferase; Q92830; GCN5L2 HAT assay, ThioGlo1 CoA-SH fluorescence; Potency, µM (doses to about 58.9 µM), actives largely listed as inhibitors; 390,000 tested, 0.21% active; AID 504327
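ThioGlo1-coupled HAT assay: 20nM GCN5L2, 70uM acetyl-CoA, 75uM H3(1-25) peptide, pH 7.5. Fluorescence read at 340/540nm at start and after 20 min at room temperature.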
Each line names hits and unclear results; the compound was inactive in the other large screens; ! = not active in a repeat. This is a sample that favours compounds with a hit; in the whole collection about 18% have one here. Calls follow the shape of the dose curve; as a rule, active = well fitted curve in the direction sought with a large enough effect; inconclusive = small, poorly fitted or top-dose-only effect, or another doubt; inactive = no such curve, though single readings can be large; an effect the other way counts as inactive or inconclusive.

C[C@@H]1CN([C@H](C)CO)C(=O)c2cc(NC(=O)Nc3ccc(C(F)(F)F)cc3)ccc2O[C@H]1CN(C)Cc1ccc(Cl)c(Cl)c1	TDP1 cell CPT inconclusive, DT40 TDP1 no CPT 21µM
CCCNC(=O)C1CCC(CNS(=O)(=O)c2ccc3c(c2)CC(C)N3C(C)=O)CC1 (stereo not drawn)	TDP1 cell CPT inconclusive, DT40 TDP1 no CPT inconclusive
COc1ccc(Nc2nc(N)nc(CSC(=S)N3CCOCC3)n2)cc1	TDP1 cell CPT inconclusive, DT40 TDP1 no CPT inconclusive
CCOC(=O)c1c(C)n(-c2ccccc2)c2ccc(OC(=O)c3ccccc3Cl)cc12	TDP1 cell CPT inconclusive, DT40 TDP1 no CPT 16µM (no result: PLK1 PBD inh)
CCc1ccccc1N(CC(=O)NCc1ccco1)C(=O)c1snc(C(N)=O)c1N	TDP1 cell CPT inconclusive, DT40 TDP1 no CPT 18µM
CCOC(=O)C1(CC2CC2)CCN(Cc2cnc(-c3ccccc3C)nc2)CC1	TDP1 cell CPT 15µM, DT40 TDP1 no CPT 18µM
CC(C)c1ccc(C(=O)N2CCCCC2c2cc(C(=O)NCc3cccnc3)no2)cc1 (stereo not drawn)	TDP1 cell CPT inconclusive, DT40 TDP1 no CPT inconclusive (no result: TDP1 inh, VDR inh, KAT2A inh)
Cc1c(Cl)cccc1NC(=O)CCN1C(=O)C2CC=CCC2C1=O (stereo not drawn)	none
CCOC(=O)c1c(NC(=O)c2ccc(N3C(=O)[C@@H]4[C@H](C3=O)[C@H]3C=C[C@@H]4C3)cc2)sc2c1CCCC2	DT40 TDP1 no CPT 23µM, KAT2A inh inconclusive
C=CC[C@@H](CC(=O)N[C@@H](CO)Cc1ccccc1)C(=O)NC[C@@H](OC(=O)[C@@H](CC=C)CC(=O)OC(C)(C)C)c1ccccc1	TDP1 cell CPT 21µM, DT40 TDP1 no CPT inconclusive
Nc1nc(N)c2snnc2n1	DT40 TDP1 no CPT inconclusive (no result: TDP1 inh, PLK1 PBD inh, VDR inh, KAT2A inh)
O=C(Oc1ccccc1)N1CCC[C@@]2(CCN(c3ccncc3)C2)C1	TDP1 cell CPT inconclusive, DT40 TDP1 no CPT inconclusive (no result: TDP1 inh, PLK1 PBD inh)
Cc1ccc(-n2ncc3c(NCCC4=CCCCC4)ncnc32)cc1	TDP1 cell CPT inconclusive, DT40 TDP1 no CPT inconclusive (no result: PLK1 PBD inh)
COC(=O)c1cc(S(=O)(=O)N(Cc2ccccc2)C(C)(C)C)c[nH]1	TDP1 cell CPT 18µM, DT40 TDP1 no CPT 16µM
O=C(Nc1ccccc1-c1ccccc1)C(=O)Nc1ccccc1-c1ccccc1	none (no result: TDP1 inh, TDP1 cell CPT, PLK1 PBD inh, VDR inh, DT40 TDP1 no CPT)
Cc1ccc(C)c(N2CCN(C(=O)c3cc4cc5ccc(C)cc5nc4o3)CC2)c1	DT40 TDP1 no CPT inconclusive (no result: PLK1 PBD inh)
COc1cc(N=Nc2ccc(Br)cc2)cc(C=O)c1O	TDP1 cell CPT 5.17µM, PLK1 PBD inh 26.7µM, DT40 TDP1 no CPT 4.61µM (no result: TDP1 inh, VDR inh, KAT2A inh)
CCOc1ccc(CCN2C(=O)C(=O)N([C@@H](Cc3ccc(O)cc3)CN3CCC[C@H]3CN3C(=O)C(=O)NC[C@@H]3Cc3ccccc3)C[C@@H]2Cc2ccc(O)cc2)cc1	TDP1 cell CPT inconclusive, DT40 TDP1 no CPT inconclusive (no result: TDP1 inh, VDR inh, KAT2A inh)
COc1ccccc1NC(=O)N(Cc1ccco1)Cc1cc2cccc(C)c2[nH]c1=O	TDP1 cell CPT 16µM, VDR inh inconclusive, DT40 TDP1 no CPT 29µM
O=C(Nc1ccccc1C(F)(F)F)c1c(F)cccc1Cl	PLK1 PBD inh 30µM
COc1ccc(C2=NOC(C(=O)NC(C)C)C2)cc1 (stereo not drawn)	none
Clc1ccc2nc(-c3ccccc3)c(Cc3ccsc3)n2c1	DT40 TDP1 no CPT inconclusive (no result: TDP1 inh, VDR inh, KAT2A inh)
CCn1c(=O)n(CC)c2cc(N3CCCC3)c(NC(=O)c3cc(Cl)ccc3OC)cc21	TDP1 cell CPT 16.4µM, DT40 TDP1 no CPT 20.6µM
O=C(C1CCC1)N1CCc2cc(S(=O)(=O)NCCc3ccccc3)ccc21	TDP1 cell CPT inconclusive, DT40 TDP1 no CPT inconclusive (no result: PLK1 PBD inh)
CCC(=O)N(Cc1cc2c(C)ccc(C)c2[nH]c1=O)C1CCCCC1	TDP1 cell CPT inconclusive, DT40 TDP1 no CPT 16µM
